PubChem BioAssay (EPA / NIEHS)
The source made the active and inactive calls. Rule for the calls: active = hit-call score of the fitted dose curve at least 0.9, where 1 is the maximum; inactive = score below 0.9.

The compounds below were run on Apolipoprotein A-V (APOA5) gene, APOA5 (gene 116519) (assay: LTEA_HepaRG_APOA5: Life Technologies and Expression Analysis (LTEA) Assay for Apolipoprotein A-V (APOA5) gene using HepaRG (AID 2283474)). Conditions: mRNA level, 48 h; actives raise or lower the signal.
Description: LTEA_HepaRG is a cell based, multiplexed-readout assay that uses HepaRG, a human liver cell line, with measurements taken at 48 hours after chemical dosing on a 96-well plate.LTEA_HepaRG_APOA5 is one of 102 assay component(s) measured in the LTEA HepaRG cell culture assay. It is a marker of Steatosis.Data from the assay component LTEA_HepaRG_APOA5 was analyzed into 1 endpoint. This assay endpoint, LTEA_HepaRG_APOA5, was analyzed with bidirectional fitting relative to DMSO as the negative control and baseline of activity. Using a type of inducible reporter, measures of mRNA induction for gain or loss-of-signal activity can be used to understand regulation of transcription factor activity. To generalize the intended target to other relatable targets, this assay endpoint is annotated to the apolipoprotein intended target family, where the subfamily is Steatosis.
A total of 1060 chemcials from the ToxCast library were tested in eight-point concentration-response experiments. Cell culture and cytotoxicity assays were conducted at Thermo Fisher Scientific's Custom Services facility (Madison, WI). A single lot of human HepaRG cells (Thermo Fisher Scientific, Frederick, MD) was used for the cell culture experiments. 96-well format collagen type I coated plates of human HepaRG cells were prepared using established methods. Briefly, cryopreserved HepaRG cells were thawed, plated at a density of approximately 100,000 cells/well in HepaRG Thaw, Plate, and General Purpose media (HPRG770, Thermo Fisher Scientific), and incubated for 48 hours. 0.5% DMSO was selected as vehicle control to balance the requisite need of DMSO in HepaRG cultures to maintain differentiation (for example, baseline metabolism, proportions of hepatocytes vs. cholangiocytes), while enabling further hepatic receptor pathway activation (for example, PXR and CAR) in response to chemical exposure. 48 hours after plating, the culture medium was replaced with HepaRG Serum-Free Incudtion Media. Cells were exposed to each test chemical in duplicate and maintained in CO2 incubators for another 48 hours. Chemical plates were thawed to room temperature and 200x concentrations of treatment groups were prepared. 8-point conentration-reponse curves were made with the highest exposure at 100 uM, followed by half-log dilutions, all in 0.5% DMSO. Each test plate contained variouse controls, induction positive controls (1mM phenobarbital), cytotoxicity positive controls ([…] aflatoxin B1), vehicle controls (0.5% DMSO), and total lysis controls (0.5% DMSO). Cell morphology images were taken using an Essen IncuCyte FLR automated microscope, with six 96-well plates imaged in about 24 minutes. Images were captured and exported and JPEG files. Spent culture media was transfered to black-well plates for the LDH assay, and remaining media was sorted at -80 C for later use. Cells were treated with RLT buffer and frozen until shipped for gene expression analysis. Total RNA was isolated from the cell suspension in 75 uL of Buffer RLT (Qiagen, Germantown, MD 20874) by Quintiles/Expression Analysis (Durham, NC) using a custom isolation procedure. Total RNA from each plate well was transferred to a preamplification plate. Fluidigm's 96.96 Dynamic ArrayTM (Fluidigm, Amsterdam, the Netherlands) technology was used for gene expression analyses by quantitative reverse transcription polymerase chain reaction (qRT-PCR, performed by Quintiles/Expression Analysis, Durham, NC)89. Standard TaqManTM Assays (Applied Biosystems/ThermoFisher Scientific, Foster City, CA) were used to assess the expression of 93 genes selected based on their selectivity and sensitivity to important hepatic receptors known to be modulated by environmental chemicals; importance in human hepatocyte functionality; and hepatotoxicity. […]

| Compound | outcome | AC50 |
| --- | --- | --- |
| C=CCCCCCCCCCCCC | inactive |  |
| CCCCCCC(C=O)=Cc1ccccc1 | inactive |  |
| CN(C)C(=O)NC1(c2ccccc2)CCN(CCC[C@]2(c3ccc(Cl)c(Cl)c3)CCCN(C(=O)c3ccccc3)C2)CC1 |  | 21.3 µM (active) |
| CC(N)=O | inactive |  |
| COc1ccc(C(=O)Nc2nc3ccccc3c(NCc3ccccc3)c2C#N)cc1 | inactive |  |
| CCc1nc(N)nc(N)c1-c1ccc(Cl)cc1 | inactive |  |
| Cc1ccc(C(C)(C)C)c(O)c1 | inactive |  |
| O=C1CCCCC1 | inactive |  |
| O=C(N[C@@H](c1ccccc1)[C@@H]1CCCCN1)c1cccc(C(F)(F)F)c1Cl | inactive |  |
| O=C1NC(=O)C(c2ccccc2)(c2ccccc2)N1 | inactive |  |
| O=[Si]=O | inactive |  |
| CCCC[C@H]1CN(CC2CCOCC2)C(=O)OC12CCN(C1(C)CCN(C(=O)c3c(C)ncnc3C)CC1)CC2 | inactive |  |
| S=c1[nH]c2ccccc2s1 | inactive |  |
| CCCCCCC(CCCCCCCCCCC(=O)OCC(COC(C)=O)OC(C)=O)OC(C)=O (stereo not given) | inactive |  |
| CCCC(=O)O | inactive |  |
| Cc1cc(Cc2ccc(N)c(C)c2)ccc1N | inactive |  |
| CC1=C(C)S(=O)(=O)CCS1(=O)=O |  | 0.187 µM (active) |
| O=NO | inactive |  |
| C=CCc1ccc(OC)c(OC)c1 | inactive |  |
| CSc1ccc(Oc2ccc(S(N)(=O)=O)cc2CN(C)C)cc1C | inactive |  |

| Compound | outcome | AC50 |
| --- | --- | --- |
| O=C(O)c1[nH]n(-c2ccc(S(=O)(=O)O)cc2)c(=O)c1N=Nc1ccc(S(=O)(=O)O)cc1 | inactive |  |
| CN(C)C(=O)NC1(c2ccccc2)CCN(CC[C@@]2(c3ccc(F)c(F)c3)CN(C(=O)c3ccccc3)CCO2)CC1 |  | 29.8 µM (active) |
| NC1CCCCC1 | inactive |  |
| CCCCC(CC)COP(=O)(OCC(CC)CCCC)OCC(CC)CCCC (stereo not given) | inactive |  |
| CO[C@@H]1COCC[C@@H]1N[C@@H]1CC[C@@](C(=O)N2CCc3ncc(C(F)(F)F)cc3C2)(C(C)C)C1 | inactive |  |
| CN(C)CCCN(C)CCCN(C)C | inactive |  |
| Cc1cc(SC2=C(O)C[C@@](CCc3ccc(N)cc3)(C(C)C)OC2=O)c(C(C)(C)C)cc1CO | inactive |  |
| COC(=O)[C@H]1[C@H]2C[C@@H]3c4[nH]c5cc(OC)ccc5c4CCN3C[C@H]2C[C@@H](OC(=O)c2cc(OC)c(OC)c(OC)c2)[C@@H]1OC |  | 55.6 µM (active) |
| CC(=O)O[C@]1(C(C)=O)CC[C@H]2[C@@H]3C=C(Cl)C4=CC(=O)[C@@H]5C[C@@H]5[C@]4(C)[C@H]3CC[C@@]21C |  | 84.3 µM (active) |
| O=C1O[C@H]([C@H](O)CO)C(O)=C1O | inactive |  |
| C/C=C/c1ccc(OC)cc1 | inactive |  |
| O=C1c2c(O)cccc2Cc2cccc(O)c21 | inactive |  |
| c1ccc2occc2c1 | inactive |  |
| OCC(CO)n1cnc(-c2ccc(F)cc2)c1-c1ccnc(Oc2ccccc2)n1 | inactive |  |
| Cc1ccc(-c2cc(C(F)(F)F)nn2-c2ccc(S(N)(=O)=O)cc2)cc1 | inactive |  |
| CC(=O)S[C@H](C(=O)N[C@H]1Cc2ccccc2[C@H]2CCC[C@@H](C(=O)O)N2C1=O)C(C)C | inactive |  |
| Cc1c(C)c2c(c(C)c1O)CCC(C)(COc1ccc(CC3SC(=O)NC3=O)cc1)O2 (stereo not given) | inactive |  |
| O=C1OC(c2ccc(O)cc2)(c2ccc(O)cc2)c2ccccc21 | inactive |  |
| CCCCCCCC(=O)OC | inactive |  |
| NCCOCCOCCN | inactive |  |
